According to the supplement of paper PMC11732987, “Enantioselective OTUD7B fragment discovery through chemoproteomics screening and high-throughput optimisation” (Communications Chemistry, 2025):

Tests used:
Test in all cases: log2 ratio of Biotin-Ahx-Ub-VS probe labelling (fragment/DMSO); higher = less target engagement (more negative = stronger competition), active = hit call of the paper (q ≤ 0.05, log2 ratio ≤ -1)
Conditions in all cases: compound concentration: 200 uM; treatment time: 3 h
USP34 = USP34 (UniProt Q70CQ2)
Summary of the method: (§1)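 HEK293T lysate, 495 µg per sample in Tris/CHAPS/IGEPAL buffer with protease inhibitors, was treated in triplicate with fragment at 200 µM or vehicle for 3 h and then with Biotin-Ahx-Ub-VS at 0.5 µM final for 1 h. Labelled DUBs were NeutrAvidin-enriched, digested with LysC and trypsin, and run by diaPASEF LC-MS/MS. Spectronaut label-free quantities were global-median-normalised, and values are average log2 fragment/vehicle ratios by unpaired t-test on proteins with ≥2 unique peptides.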

USP36 = target: T1, USP36 (UniProt Q9P275)
T1 sequence (whole entry): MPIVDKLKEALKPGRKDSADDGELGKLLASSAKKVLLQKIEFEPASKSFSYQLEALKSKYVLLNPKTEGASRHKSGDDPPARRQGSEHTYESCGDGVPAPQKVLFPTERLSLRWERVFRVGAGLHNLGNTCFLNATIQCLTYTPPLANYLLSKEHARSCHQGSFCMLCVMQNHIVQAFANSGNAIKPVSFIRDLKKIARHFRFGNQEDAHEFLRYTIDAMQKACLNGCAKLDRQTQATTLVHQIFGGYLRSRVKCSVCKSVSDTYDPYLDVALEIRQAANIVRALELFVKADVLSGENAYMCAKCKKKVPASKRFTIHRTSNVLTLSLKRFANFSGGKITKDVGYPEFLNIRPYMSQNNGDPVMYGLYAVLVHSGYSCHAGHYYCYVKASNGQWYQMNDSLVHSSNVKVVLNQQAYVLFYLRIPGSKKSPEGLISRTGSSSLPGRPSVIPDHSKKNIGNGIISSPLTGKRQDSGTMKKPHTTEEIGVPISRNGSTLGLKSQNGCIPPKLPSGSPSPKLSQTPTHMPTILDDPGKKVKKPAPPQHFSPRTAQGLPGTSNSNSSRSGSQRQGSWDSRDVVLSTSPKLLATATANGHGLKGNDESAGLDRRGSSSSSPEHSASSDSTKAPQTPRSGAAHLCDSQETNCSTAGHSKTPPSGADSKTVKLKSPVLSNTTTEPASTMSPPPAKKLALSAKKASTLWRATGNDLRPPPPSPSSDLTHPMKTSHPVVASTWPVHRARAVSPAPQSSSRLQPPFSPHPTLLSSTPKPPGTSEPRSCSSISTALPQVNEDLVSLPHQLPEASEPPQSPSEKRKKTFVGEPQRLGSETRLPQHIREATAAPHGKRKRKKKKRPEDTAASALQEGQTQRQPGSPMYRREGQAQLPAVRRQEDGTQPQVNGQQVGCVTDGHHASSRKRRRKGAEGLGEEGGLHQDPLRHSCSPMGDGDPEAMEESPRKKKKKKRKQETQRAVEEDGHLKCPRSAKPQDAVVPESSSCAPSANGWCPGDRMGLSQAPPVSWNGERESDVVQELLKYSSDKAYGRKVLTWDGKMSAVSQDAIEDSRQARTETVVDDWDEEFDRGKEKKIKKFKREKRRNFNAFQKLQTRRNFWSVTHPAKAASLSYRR
Summary of the method: as §1

USP38 = target: T2, USP38 (UniProt Q8NB14)
T2 sequence (whole entry): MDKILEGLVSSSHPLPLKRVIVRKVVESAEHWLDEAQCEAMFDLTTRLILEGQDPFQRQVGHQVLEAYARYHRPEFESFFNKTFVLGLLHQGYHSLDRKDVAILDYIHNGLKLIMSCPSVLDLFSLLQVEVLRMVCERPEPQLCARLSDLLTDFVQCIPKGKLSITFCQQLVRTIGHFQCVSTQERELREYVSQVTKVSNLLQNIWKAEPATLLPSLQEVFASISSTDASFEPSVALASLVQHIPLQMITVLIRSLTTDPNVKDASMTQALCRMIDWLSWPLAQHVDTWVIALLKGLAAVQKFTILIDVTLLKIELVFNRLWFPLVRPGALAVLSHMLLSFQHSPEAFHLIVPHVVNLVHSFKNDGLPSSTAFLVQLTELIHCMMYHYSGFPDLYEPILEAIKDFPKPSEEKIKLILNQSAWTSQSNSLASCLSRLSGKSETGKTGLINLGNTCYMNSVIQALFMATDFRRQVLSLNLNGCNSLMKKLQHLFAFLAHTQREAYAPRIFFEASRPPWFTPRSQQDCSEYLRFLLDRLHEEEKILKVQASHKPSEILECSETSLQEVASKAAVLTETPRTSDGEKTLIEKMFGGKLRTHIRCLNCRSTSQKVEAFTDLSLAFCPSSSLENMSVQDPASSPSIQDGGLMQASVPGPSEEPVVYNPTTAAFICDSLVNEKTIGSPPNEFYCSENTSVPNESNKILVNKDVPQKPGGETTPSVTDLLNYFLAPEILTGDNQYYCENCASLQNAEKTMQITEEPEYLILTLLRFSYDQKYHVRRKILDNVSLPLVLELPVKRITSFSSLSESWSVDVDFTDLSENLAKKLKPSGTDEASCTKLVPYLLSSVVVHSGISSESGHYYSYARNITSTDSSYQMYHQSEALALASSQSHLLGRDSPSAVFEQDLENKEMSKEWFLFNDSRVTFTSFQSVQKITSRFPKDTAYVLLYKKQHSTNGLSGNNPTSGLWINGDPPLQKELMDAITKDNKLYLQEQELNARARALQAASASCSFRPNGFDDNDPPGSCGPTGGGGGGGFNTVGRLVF
Summary of the method: as §1

USP39 = target: T3, USP39 (UniProt Q53GS9)
T3 sequence (whole entry): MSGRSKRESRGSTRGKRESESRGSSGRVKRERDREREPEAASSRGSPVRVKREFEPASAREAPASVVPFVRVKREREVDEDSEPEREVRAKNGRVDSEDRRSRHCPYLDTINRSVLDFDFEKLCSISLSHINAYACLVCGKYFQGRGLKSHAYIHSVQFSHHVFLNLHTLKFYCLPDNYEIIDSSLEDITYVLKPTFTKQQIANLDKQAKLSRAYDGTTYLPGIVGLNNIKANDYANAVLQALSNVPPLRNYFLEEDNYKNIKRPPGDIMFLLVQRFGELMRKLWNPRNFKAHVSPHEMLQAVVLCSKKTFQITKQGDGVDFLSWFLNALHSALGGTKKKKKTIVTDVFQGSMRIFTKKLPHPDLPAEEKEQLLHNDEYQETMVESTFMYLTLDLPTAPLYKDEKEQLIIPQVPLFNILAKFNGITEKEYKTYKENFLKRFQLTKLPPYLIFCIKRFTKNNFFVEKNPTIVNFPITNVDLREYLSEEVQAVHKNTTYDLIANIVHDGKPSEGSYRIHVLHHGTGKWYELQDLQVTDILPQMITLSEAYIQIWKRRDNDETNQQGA
Summary of the method: as §1

USP4 = target: T4, USP4 (UniProt Q13107)
T4 sequence (whole entry): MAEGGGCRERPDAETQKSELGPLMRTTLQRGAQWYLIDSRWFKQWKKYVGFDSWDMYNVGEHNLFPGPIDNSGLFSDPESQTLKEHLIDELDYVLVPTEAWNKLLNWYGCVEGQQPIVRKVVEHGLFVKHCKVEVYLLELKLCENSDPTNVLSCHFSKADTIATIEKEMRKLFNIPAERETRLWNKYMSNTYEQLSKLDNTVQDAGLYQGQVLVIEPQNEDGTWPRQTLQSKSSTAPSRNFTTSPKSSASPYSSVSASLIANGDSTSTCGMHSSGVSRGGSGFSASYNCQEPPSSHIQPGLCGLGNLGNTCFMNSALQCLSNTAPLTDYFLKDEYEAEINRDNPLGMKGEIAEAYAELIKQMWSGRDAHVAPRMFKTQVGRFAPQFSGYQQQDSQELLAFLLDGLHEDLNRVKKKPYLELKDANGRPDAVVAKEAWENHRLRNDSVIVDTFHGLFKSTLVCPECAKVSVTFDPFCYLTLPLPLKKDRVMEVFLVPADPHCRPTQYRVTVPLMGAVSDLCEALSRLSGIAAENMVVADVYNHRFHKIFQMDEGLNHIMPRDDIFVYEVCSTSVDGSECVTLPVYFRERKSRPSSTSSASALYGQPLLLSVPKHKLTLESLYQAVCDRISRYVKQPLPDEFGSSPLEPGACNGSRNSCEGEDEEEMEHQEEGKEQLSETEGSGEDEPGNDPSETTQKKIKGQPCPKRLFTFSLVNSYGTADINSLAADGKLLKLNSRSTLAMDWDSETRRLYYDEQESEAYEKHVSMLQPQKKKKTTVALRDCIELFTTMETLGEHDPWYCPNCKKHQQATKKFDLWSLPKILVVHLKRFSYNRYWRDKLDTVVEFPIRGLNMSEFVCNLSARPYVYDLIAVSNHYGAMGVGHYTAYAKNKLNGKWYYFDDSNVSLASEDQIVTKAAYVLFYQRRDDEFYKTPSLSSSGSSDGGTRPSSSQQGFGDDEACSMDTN
Summary of the method: as §1

Measured: log2 ratio of Biotin-Ahx-Ub-VS probe labelling

USP34, sequence (Q70CQ2 whole entry, the tested form may be a part): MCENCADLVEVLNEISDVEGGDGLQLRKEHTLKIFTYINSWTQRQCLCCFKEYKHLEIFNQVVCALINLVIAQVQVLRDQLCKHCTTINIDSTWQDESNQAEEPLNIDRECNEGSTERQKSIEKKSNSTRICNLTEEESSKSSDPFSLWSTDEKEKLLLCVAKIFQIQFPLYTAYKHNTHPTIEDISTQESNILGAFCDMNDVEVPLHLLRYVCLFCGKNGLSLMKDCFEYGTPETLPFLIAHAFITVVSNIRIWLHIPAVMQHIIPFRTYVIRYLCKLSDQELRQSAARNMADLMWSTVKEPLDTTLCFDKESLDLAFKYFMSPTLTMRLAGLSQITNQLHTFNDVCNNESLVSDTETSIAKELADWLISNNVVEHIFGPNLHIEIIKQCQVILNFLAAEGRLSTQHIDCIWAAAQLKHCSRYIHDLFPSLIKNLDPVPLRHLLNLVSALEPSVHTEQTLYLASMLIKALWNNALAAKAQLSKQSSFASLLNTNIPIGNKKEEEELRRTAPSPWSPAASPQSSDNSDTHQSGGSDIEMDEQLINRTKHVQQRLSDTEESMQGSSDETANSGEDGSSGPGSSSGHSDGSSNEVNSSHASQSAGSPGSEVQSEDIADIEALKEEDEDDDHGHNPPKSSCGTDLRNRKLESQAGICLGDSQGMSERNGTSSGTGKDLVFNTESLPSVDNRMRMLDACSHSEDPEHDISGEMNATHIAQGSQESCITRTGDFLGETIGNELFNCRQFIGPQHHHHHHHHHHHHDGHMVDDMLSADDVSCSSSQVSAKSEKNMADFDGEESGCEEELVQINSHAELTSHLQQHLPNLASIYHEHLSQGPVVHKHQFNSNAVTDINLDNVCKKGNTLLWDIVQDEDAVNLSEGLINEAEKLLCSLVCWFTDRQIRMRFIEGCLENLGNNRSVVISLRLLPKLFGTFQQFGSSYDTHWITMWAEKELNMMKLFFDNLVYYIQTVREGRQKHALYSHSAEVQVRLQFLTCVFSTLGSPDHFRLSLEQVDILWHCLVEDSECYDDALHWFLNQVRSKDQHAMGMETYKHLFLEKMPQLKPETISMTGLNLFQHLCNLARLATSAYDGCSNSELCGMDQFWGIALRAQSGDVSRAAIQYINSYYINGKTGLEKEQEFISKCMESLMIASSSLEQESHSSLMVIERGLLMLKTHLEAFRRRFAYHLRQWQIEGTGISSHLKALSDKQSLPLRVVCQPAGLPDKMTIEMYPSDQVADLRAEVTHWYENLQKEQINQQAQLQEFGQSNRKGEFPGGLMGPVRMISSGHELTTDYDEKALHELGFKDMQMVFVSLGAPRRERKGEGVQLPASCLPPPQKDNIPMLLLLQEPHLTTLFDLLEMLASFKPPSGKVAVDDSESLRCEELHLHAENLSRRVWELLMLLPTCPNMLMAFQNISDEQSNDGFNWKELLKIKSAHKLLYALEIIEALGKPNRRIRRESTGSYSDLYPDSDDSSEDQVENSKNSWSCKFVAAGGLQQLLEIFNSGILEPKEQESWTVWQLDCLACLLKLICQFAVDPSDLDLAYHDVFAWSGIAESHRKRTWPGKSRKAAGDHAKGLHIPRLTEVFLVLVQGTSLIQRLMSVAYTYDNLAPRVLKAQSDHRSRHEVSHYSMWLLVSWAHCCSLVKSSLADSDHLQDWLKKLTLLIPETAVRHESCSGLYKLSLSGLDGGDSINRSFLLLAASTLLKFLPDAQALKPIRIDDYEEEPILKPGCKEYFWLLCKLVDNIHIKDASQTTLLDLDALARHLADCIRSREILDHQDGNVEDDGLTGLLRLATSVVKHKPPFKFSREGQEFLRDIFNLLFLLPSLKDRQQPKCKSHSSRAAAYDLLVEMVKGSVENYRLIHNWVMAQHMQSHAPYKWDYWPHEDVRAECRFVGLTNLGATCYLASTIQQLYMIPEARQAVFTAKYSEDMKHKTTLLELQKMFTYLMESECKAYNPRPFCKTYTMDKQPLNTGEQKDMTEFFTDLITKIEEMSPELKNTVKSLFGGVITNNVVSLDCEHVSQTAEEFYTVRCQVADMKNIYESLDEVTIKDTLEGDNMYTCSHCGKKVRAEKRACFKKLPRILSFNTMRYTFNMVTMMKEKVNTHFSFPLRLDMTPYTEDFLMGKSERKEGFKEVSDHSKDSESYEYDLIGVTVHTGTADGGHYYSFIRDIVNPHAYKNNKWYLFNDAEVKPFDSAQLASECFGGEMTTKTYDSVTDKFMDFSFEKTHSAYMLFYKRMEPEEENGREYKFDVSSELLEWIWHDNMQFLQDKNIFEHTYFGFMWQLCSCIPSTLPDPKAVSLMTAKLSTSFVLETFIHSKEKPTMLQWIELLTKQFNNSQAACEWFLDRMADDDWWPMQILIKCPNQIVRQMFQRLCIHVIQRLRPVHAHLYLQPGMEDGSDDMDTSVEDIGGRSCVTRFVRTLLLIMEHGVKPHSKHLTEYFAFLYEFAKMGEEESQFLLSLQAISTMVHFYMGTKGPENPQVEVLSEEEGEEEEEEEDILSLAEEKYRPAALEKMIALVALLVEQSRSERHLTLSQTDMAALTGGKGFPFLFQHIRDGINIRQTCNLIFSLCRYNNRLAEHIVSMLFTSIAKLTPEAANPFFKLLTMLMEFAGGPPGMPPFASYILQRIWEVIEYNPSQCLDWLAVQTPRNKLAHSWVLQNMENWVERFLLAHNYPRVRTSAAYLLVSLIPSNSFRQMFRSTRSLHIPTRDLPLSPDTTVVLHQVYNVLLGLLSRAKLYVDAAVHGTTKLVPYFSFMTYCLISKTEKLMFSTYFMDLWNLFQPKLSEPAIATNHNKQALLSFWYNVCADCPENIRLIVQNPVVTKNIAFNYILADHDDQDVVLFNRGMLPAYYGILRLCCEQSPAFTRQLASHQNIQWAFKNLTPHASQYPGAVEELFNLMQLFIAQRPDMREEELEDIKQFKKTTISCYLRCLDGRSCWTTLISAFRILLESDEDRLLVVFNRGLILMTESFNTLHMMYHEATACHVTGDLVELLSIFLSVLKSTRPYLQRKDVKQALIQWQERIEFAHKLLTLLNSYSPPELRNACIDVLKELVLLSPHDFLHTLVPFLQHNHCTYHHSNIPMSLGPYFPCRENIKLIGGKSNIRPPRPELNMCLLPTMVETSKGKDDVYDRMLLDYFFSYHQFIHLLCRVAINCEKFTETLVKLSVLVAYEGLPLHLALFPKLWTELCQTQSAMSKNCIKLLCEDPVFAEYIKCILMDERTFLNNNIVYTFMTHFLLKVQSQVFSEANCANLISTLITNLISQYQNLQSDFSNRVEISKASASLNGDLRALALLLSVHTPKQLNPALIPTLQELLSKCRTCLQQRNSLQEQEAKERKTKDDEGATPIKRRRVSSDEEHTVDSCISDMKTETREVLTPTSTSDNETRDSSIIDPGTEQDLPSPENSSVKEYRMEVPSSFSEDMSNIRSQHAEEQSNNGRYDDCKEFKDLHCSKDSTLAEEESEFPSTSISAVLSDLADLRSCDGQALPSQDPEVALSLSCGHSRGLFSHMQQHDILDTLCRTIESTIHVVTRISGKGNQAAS

Cc1nc(CN2CCCN(C(=O)CCl)CC2)no1.Cl
inactive: USP34 0.0178 | USP36 -0.0476 | USP38 0.0657 | USP39 -0.161 | USP4 0.31
